Structures can show the parent of a compound that is named as a salt. ± gives the standard deviation of the averaged measurements.
What was measured:
Experiment in all cases: growth (OD600 after 10 h); higher = more growth (less inhibition)
[1] = system: E. coli TESEC Alr+ wild-type control; conditions: compound 0.1 mM; raw OD600 reference: median of DMSO wells 0.241, cell-free background 0.041
Description: (§1)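 TESEC Mtb Alr E. coli, or the Alr+ wild-type control, in 384-well plates with Prestwick library compounds at 0.1 mM and 1% DMSO, across arabinose induction levels of 1E3 to 1E7 nM. Growth is read as OD600 after 10 h at 37 °C in triplicate biological replicates.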

E. coli TESEC Mtb Alr [2] = conditions: compound 0.1 mM
Description: as §1

E. coli TESEC Mtb Asd = conditions: compound 0.1 mM
Description: (§2)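 TESEC E. coli strains in which the native enzyme is deleted and replaced by arabinose-inducible Mtb Asd, DapB, CysH or TrpD, each grown in its selective medium. Strains were screened against the Prestwick library at 0.1 mM and 1% DMSO in 384-well format at low and high arabinose induction. Growth is read as OD600 after 10 h in triplicate.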

E. coli TESEC Mtb DapB = conditions: compound 0.1 mM
Description: as §2

[3] = system: E. coli TESEC Alr+ wild-type control; conditions: compound 0.1 mM; raw OD600 reference: median of DMSO wells 0.49, cell-free background 0.052
Description: (§3)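 TESEC Mtb Alr E. coli (ΔaraC ΔtolC ΔentC Δalr ΔdadX, arabinose-inducible Mtb Alr) or the Alr+ wild-type control strain, grown in defined M9-fructose medium without D-alanine in 96-well plates with Prestwick library compounds at 0.1 mM and 1% DMSO. Low Alr induction is 0.1 µM arabinose and high induction is 10 mM arabinose.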

E. coli TESEC Mtb Alr [4] = conditions: compound 0.1 mM; remark: listed apart in the source
Description: as §3

[5] = arabinose 1000 nM, raw OD600 reference: median of DMSO wells 0.294, cell-free background 0.041
[6] = arabinose 10000 nM, raw OD600 reference: median of DMSO wells 0.264, cell-free background 0.041
[7] = arabinose 100000 nM, raw OD600 reference: median of DMSO wells 0.201, cell-free background 0.041
[8] = arabinose 1000000 nM, raw OD600 reference: median of DMSO wells 0.193, cell-free background 0.041
[9] = arabinose 10000000 nM, raw OD600 reference: median of DMSO wells 0.146, cell-free background 0.041
[10] = arabinose induction (level): High, raw OD600 reference: median of DMSO wells 0.331, cell-free background 0.041
[11] = arabinose induction (level): Low, raw OD600 reference: median of DMSO wells 0.417, cell-free background 0.041
[12] = arabinose induction (level): High, raw OD600 reference: median of DMSO wells […], cell-free background 0.041
[13] = arabinose induction (level): Low, raw OD600 reference: median of DMSO wells 0.227, cell-free background 0.041
[14] = arabinose 100 nM, raw OD600 reference: median of DMSO wells 0.413, cell-free background 0.052
[15] = arabinose 10000000 nM, raw OD600 reference: median of DMSO wells […], cell-free background 0.052

Row | Structure (SMILES) | growth [1] | growth (E. coli TESEC Mtb Alr [2]; [5]) | growth (E. coli TESEC Mtb Alr [2]; [6]) | growth (E. coli TESEC Mtb Alr [2]; [7]) | growth (E. coli TESEC Mtb Alr [2]; [8]) | growth (E. coli TESEC Mtb Alr [2]; [9]) | growth (E. coli TESEC Mtb Asd; [10]) | growth (E. coli TESEC Mtb Asd; [11]) | growth (E. coli TESEC Mtb DapB; [12]) | growth (E. coli TESEC Mtb DapB; [13]) | growth [3] | growth (E. coli TESEC Mtb Alr [4]; [14]) | growth (E. coli TESEC Mtb Alr [4]; [15])
1 | COc1cc(C(=O)NCc2ccc(OCCN(C)C)cc2)cc(OC)c1OC [Trimethobenzamide hydrochloride] | 0.2204 ± 0.0014 | 0.295 ± 0.0097 | 0.254 ± 0.011 | 0.201 ± 0.017 | 0.158 ± 0.0074 | 0.159 ± 0.0019 | 0.227 ± 0.059 | 0.385 ± 0.015 | 0.203 ± 0.021 | 0.253 ± 0.018 | 0.464 ± 0.066 | 0.412 ± 0.005 | 0.354 ± 0.022
2 | c1ccc2c(c1)CCCc1cc(NCCN3CCOCC3)nnc1-2 | 0.215 ± 0.0088 | 0.285 ± 0.013 | 0.278 ± 0.0085 | 0.17 ± 0.029 | 0.149 ± 0.0053 | 0.133 ± 0.0058 | 0.194 ± 0.055 | 0.477 ± 0.044 | 0.179 ± 0.0094 | 0.2 ± 0.013 | 0.4846 ± 0.0026 | 0.4087 ± 0.0033 | 0.328 ± 0.03
3 | Clc1ccc(C(Cn2ccnc2)OCc2csc3c(Cl)cccc23)c(Cl)c1 (stereo not given) [Sertaconazole nitrate] | 0.0563 ± 0.0014 | 0.0558 ± 0.0094 | 0.07 ± 0.0042 | 0.057 ± 0.0028 | 0.06457 ± 0.00042 | 0.0588 ± 0.0084 | 0.0594 ± 0.0039 | 0.0635 ± 0.0047 | 0.0687 ± 0.0033 | 0.0671 ± 0.0089 | 0.129 ± 0.036 | 0.12 ± 0.024 | 0.123 ± 0.0052
4 | COC(=O)[C@H]1[C@H]2C[C@@H]3c4[nH]c5cc(OC)ccc5c4CCN3C[C@H]2C[C@@H](OC(=O)c2cc(OC)c(OC)c(OC)c2)[C@@H]1OC [Reserpine] | 0.201 ± 0.0092 | 0.234 ± 0.027 | 0.223 ± 0.02 | 0.214 ± 0.012 | 0.193 ± 0.012 | 0.214 ± 0.0036 | 0.333 ± 0.032 | 0.191 ± 0.0062 | 0.245 ± 0.0092 | 0.3 ± 0.038 | 0.467 ± 0.014 | 0.408 ± 0.013 | 0.112 ± 0.076
5 | O=C(NCCN1CCOCC1)c1ccc(Cl)cc1 [Moclobemide] | 0.233 ± 0.0068 | 0.287 ± 0.0083 | 0.25 ± 0.0059 | 0.225 ± 0.032 | 0.177 ± 0.013 | 0.136 ± 0.0024 | 0.323 ± 0.11 | 0.395 ± 0.14 | 0.191 ± 0.0078 | 0.217 ± 0.025 | 0.615 ± 0.038 | 0.416 ± 0.0096 | 0.338 ± 0.009
6 | OC(CCN1CCCCC1)(c1ccccc1)C1CC2C=CC1C2 (stereo not given) [Biperiden hydrochloride] | 0.23 ± 0.031 | 0.284 ± 0.0095 | 0.275 ± 0.0046 | 0.226 ± 0.03 | 0.155 ± 0.0033 | 0.154 ± 0.0039 | 0.194 ± 0.045 | 0.38 ± 0.094 | 0.159 ± 0.012 | 0.174 ± 0.016 | 0.509 ± 0.062 | 0.415 ± 0.011 | 0.359 ± 0.035
7 | Cc1ncc(CO)c(CO)c1O [Pyridoxine hydrochloride] | 0.258 ± 0.0075 | 0.302 ± 0.013 | 0.2532 ± 0.0016 | 0.238 ± 0.034 | 0.174 ± 0.0032 | 0.168 ± 0.017 | 0.344 ± 0.1 | 0.37 ± 0.022 | 0.215 ± 0.011 | 0.239 ± 0.04 | 0.544 ± 0.025 | 0.428 ± 0.0097 | 0.32 ± 0.013
8 | CNCC(O)c1ccc(O)c(O)c1 (stereo not given) [Racepinephrine HCl] | 0.243 ± 0.0062 | 0.302 ± 0.0045 | 0.291 ± 0.0096 | 0.199 ± 0.0083 | 0.186 ± 0.0042 | 0.155 ± 0.0036 | 0.27 ± 0.052 | 0.44 ± 0.018 | 0.193 ± 0.0072 | 0.273 ± 0.06 | 0.605 ± 0.029 | 0.4177 ± 0.0019 | 0.288 ± 0.015
9 | Cc1cc(NS(=O)(=O)c2ccc(N)cc2)no1 [Sulfamethoxazole] | 0.252 ± 0.0032 | 0.271 ± 0.017 | 0.212 ± 0.011 | 0.228 ± 0.0092 | 0.126 ± 0.0035 | 0.139 ± 0.0076 | 0.404 ± 0.042 | 0.41 ± 0.063 | 0.185 ± 0.011 | 0.205 ± 0.024 | 0.45 ± 0.031 | 0.432 ± 0.013 | 0.346 ± 0.005
10 | C=C1/C(=C\C=C2/CCC[C@]3(C)[C@@H]([C@H](C)/C=C/[C@@H](O)C4CC4)CC[C@@H]23)C[C@@H](O)C[C@@H]1O [Calcipotriene] | 0.0539 ± 0.0078 | 0.0502 ± 0.0045 | 0.0544 ± 0.0042 | 0.0504 ± 0.0018 | 0.0524 ± 0.0013 | 0.056 ± 0.0013 | 0.0646 ± 0.0023 | 0.0613 ± 0.0049 | 0.158 ± 0.078 | 0.0652 ± 0.0025 | 0.0607 ± 0.0046 | 0.234 ± 0.12 | 0.0671 ± 0.0016
11 | CC[N+](C)(CC)CCOC(=O)C1c2ccccc2Oc2ccccc21 [Methantheline bromide] | 0.192 ± 0.0029 | 0.269 ± 0.011 | 0.287 ± 0.0031 | 0.18 ± 0.015 | 0.193 ± 0.025 | 0.135 ± 0.007 | 0.223 ± 0.043 | 0.344 ± 0.044 | 0.173 ± 0.018 | 0.222 ± 0.018 | 0.592 ± 0.017 | 0.4172 ± 0.0035 | 0.336 ± 0.013
12 | O=C(c1ccc(OCCN2CCCCC2)cc1)c1c(-c2ccc(O)cc2)sc2cc(O)ccc12 [Raloxifene hydrochloride] | 0.0456 ± 0.0048 | 0.0454 ± 0.0038 | 0.0428 ± 0.0024 | 0.048 ± 0.0037 | 0.0438 ± 0.002 | 0.0448 ± 0.003 | 0.062 ± 0.0013 | 0.0566 ± 0.0034 | 0.0658 ± 0.014 | 0.0509 ± 0.0031 | 0.04917 ± 0.00038 | 0.41 ± 0.007 | 0.0554 ± 0.0018
13 | CC(Oc1c(Cl)cccc1Cl)C1=NCCN1 (stereo not given) [Lofexidine] | 0.211 ± 0.008 | 0.27 ± 0.0089 | 0.259 ± 0.016 | 0.179 ± 0.015 | 0.172 ± 0.0071 | 0.139 ± 0.0016 | 0.261 ± 0.069 | 0.464 ± 0.093 | 0.205 ± 0.013 | 0.206 ± 0.012 | 0.555 ± 0.044 | 0.406 ± 0.0098 | 0.331 ± 0.032
14 | Nc1nc(=O)c2nc(CNc3ccc(C(=O)N[C@@H](CCC(=O)O)C(=O)O)cc3)cnc2[nH]1 [Folic acid] | 0.25 ± 0.0064 | 0.306 ± 0.0062 | 0.239 ± 0.0047 | 0.244 ± 0.028 | 0.149 ± 0.0059 | 0.1653 ± 0.0014 | 0.219 ± 0.037 | 0.318 ± 0.021 | 0.211 ± 0.019 | 0.239 ± 0.013 | 0.446 ± 0.02 | 0.407 ± 0.011 | 0.34 ± 0.02
15 | C[C@@H]1C[C@H]2[C@@H]3C[C@H](F)C4=CC(=O)C=C[C@]4(C)[C@@]3(F)[C@@H](O)C[C@]2(C)[C@@]1(O)C(=O)CO [Flumethasone] | 0.212 ± 0.0028 | 0.275 ± 0.013 | 0.256 ± 0.0067 | 0.188 ± 0.0075 | 0.154 ± 0.0069 | 0.127 ± 0.0043 | 0.231 ± 0.007 | 0.429 ± 0.022 | 0.193 ± 0.011 | 0.229 ± 0.014 | 0.543 ± 0.0085 | 0.402 ± 0.0073 | 0.307 ± 0.013
